Activity calls are given as the source filed them.

Test [1] can be described thus: E. coli DRC41 culture turbidity changes, primary screen, E. coli filamentation inducer project, strain DRC41, OD650, 48 h (AID 1152).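 Further: E. coli MC1000 strain DRC41 lacking acrAB efflux pump and sulA.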 The note with it: E. coli DRC41 (acrAB sulA), higher = more signal, called active from +8 up or from −8 down.
A short description of test [2]: small-molecule binders of probe aLefty1, primary screen, biochemical, small-molecule microarray, 635/667 nm fluorescence (AID 1153).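 Further: score merges spot fluorescence with signal-to-noise ratio from the scanned slide images.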 To be noted: higher = more signal.
The nature of test [3]: PSAC antagonists in infected red cells, primary screen, cell-based, P. falciparum Indochina, OD700, 1 h (AID 1154). To be noted: P. falciparum Indochina infected RBC osmotic lysis, higher = more signal, called active from +8 up or from −8 down.
Test [4] is described as follows: PSAC antagonists in infected red cells, primary screen, cell-based, P. falciparum Indochina, OD700, 2 h (AID 1155).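 Further: lysis reports solute entry through the parasite surface anion channel PSAC; channel blockers reduce lysis of infected cells.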 To be noted: P. falciparum Indochina infected erythrocytes, osmotic lysis OD700; higher = more signal, called active from +8 up or from −8 down.
Test [5] is described as follows: osmotic lysis modulators in infected erythrocytes, primary screen, PSAC antagonist project, cell-based, P. falciparum Indochina, OD700, 3 h (AID 1156). The note with it: higher = more signal, called active from +8 up or from −8 down.
Test [6] can be described thus: PSAC antagonists in infected red cells, primary screen, cell-based, P. falciparum Indochina, OD700, 18 h (AID 1157). The note with it: P. falciparum Indochina infected erythrocytes, osmotic lysis OD700, 18 h; higher = more signal, called active from +8 up or from −8 down.
Test [7] can be described thus: modulators of S6 phosphorylation in cells, primary screen, cell-based, A549, cytoblot, luminescence, serum-stimulated (AID 1158).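 Further: serum-stimulated A549 lung adenocarcinoma cells; signal is phosphorylated S6 detected by cytoblot immunostaining with HRP secondary.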 The note with it: A549 phospho-S6 cytoblot, 5 h, higher = more signal.
In test [8] the target is NADPH oxidase 2 (Homo sapiens) (UniProt P04839). As to the kind of experiment: NOX2-dependent H2O2 signal modulators, primary screen, NOX inhibitor project, cell-based, HEK293-NOX2, PMA-stimulated, Amplex Red fluorescence (AID 1159). Further: test concentration not given here. The note with it: 45 min, higher = more signal, called active from +8 up or from −8 down.
For test [9], the target named is NADPH oxidase 4 (Homo sapiens) (UniProt Q9NPH5). As to the kind of experiment: NOX4-dependent H2O2 signal modulators, primary screen, NOX inhibitor project, cell-based, HEK293-NOX4, tetracycline-induced, Amplex Red fluorescence (AID 1160). To be noted: 45 min, higher = more signal, called active from +8 up or from −8 down.
In test [10] the target is NADPH oxidase 5 (Homo sapiens) (UniProt Q96PH1). As to the kind of experiment: NOX5-dependent H2O2 signal modulators, primary screen, NOX inhibitor project, cell-based, HEK293-NOX5, Amplex Red fluorescence (AID 1161). The note with it: HEK293-NOX5, ionomycin, 45 min, higher = more signal.
A short description of test [11]: A549 cell viability effects, profiling panel, calcein-AM fluorescence, 48 h, basal (AID 1162). Further: test concentration not given here. The note with it: higher = more signal.
Test [12] in a line: adipocyte viability effects, profiling panel, cell-based, 3T3-L1 adipocytes, calcein-AM fluorescence, 48 h, basal (AID 1163). Further: test concentration not given here. To be noted: 3T3-L1 adipocytes viability, higher = more signal.
Test [13] in a line: HepG2 cell viability effects, profiling panel, calcein-AM fluorescence, 48 h, basal (AID 1164). Further: test concentration not given here. To be noted: higher = more signal.
A short description of test [14]: MM1S cell viability effects, profiling panel, calcein-AM fluorescence, 48 h, basal (AID 1165).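 Further: viability of MM1S multiple myeloma cells under basal unstimulated conditions; test concentration not given here.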 The note with it: higher = more signal.
Test [15] is described as follows: basal RPMI8226 viability, no added stimulus, profiling panel, cell-based, calcein-AM fluorescence, 48 h, PK04 Diversity Set (AID 1166).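 Further: cells grown under basal conditions without added stimulus; test concentration not given here.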 To be noted: RPMI8226 myeloma viability, higher = more signal.
A short description of test [16]: basal HepG2 mitochondrial membrane potential changes, profiling panel, cell-based, JC-1 fluorescence, 24 h, 100 nL compound (AID 1167). Further: test concentration not given here. To be noted: higher = more signal.
Test [17] is described as follows: basal 3T3-L1 adipocyte mitochondrial potential changes, profiling panel, cell-based, JC-1 fluorescence, 3T3-L1 adipocytes, 24 h, 100 nL compound (AID 1168). Further: test concentration not given here. The note with it: JC-1 mitochondrial fluorescence, higher = more signal, called active from +8 up or from −8 down.
Test [18] can be described thus: basal RPMI8226 mitochondrial membrane potential changes, profiling panel, cell-based, JC-1 fluorescence, 24 h, 100 nL compound (AID 1169). Further: test concentration not given here. The note with it: RPMI8226 myeloma, JC-1 mitochondrial potential fluorescence, higher = more signal.
The nature of test [19]: basal MM1S mitochondrial membrane potential changes, profiling panel, cell-based, JC-1 fluorescence, 24 h, 100 nL compound (AID 1170). Further: test concentration not given here. To be noted: higher = more signal.
Test [20] can be described thus: A549 lung cancer cell viability effects, profiling panel, resazurin fluorescence, 24 h, PK04 Diversity Set (AID 1171). Further: test concentration not given here. The note with it: higher = more signal, called active from +8 up or from −8 down. In general terms: Alamar Blue is a resazurin reagent that responds to reducing activity.

NADPH oxidase 5 (Homo sapiens), sequence (Q96PH1 whole entry, looked up): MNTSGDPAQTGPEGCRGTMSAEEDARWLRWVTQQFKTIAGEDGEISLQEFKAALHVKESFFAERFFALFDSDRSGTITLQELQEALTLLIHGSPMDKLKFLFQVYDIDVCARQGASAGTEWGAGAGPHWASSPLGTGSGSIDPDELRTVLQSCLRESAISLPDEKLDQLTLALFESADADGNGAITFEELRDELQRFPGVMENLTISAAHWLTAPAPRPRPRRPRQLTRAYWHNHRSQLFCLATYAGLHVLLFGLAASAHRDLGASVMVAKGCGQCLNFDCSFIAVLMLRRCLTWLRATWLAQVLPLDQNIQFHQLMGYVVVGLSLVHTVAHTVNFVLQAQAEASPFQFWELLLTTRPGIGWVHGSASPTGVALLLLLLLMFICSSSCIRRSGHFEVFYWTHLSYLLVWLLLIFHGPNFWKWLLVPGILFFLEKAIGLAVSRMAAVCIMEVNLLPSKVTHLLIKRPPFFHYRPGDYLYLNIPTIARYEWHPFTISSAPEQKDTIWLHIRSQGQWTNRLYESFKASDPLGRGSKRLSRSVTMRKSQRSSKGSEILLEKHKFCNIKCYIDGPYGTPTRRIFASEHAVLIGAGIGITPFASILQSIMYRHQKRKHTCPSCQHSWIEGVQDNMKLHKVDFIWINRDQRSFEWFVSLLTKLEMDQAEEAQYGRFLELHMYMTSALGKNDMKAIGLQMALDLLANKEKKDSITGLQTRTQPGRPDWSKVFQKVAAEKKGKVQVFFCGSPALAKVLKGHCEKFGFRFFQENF
NADPH oxidase 4 (Homo sapiens), sequence (Q9NPH5 whole entry, looked up): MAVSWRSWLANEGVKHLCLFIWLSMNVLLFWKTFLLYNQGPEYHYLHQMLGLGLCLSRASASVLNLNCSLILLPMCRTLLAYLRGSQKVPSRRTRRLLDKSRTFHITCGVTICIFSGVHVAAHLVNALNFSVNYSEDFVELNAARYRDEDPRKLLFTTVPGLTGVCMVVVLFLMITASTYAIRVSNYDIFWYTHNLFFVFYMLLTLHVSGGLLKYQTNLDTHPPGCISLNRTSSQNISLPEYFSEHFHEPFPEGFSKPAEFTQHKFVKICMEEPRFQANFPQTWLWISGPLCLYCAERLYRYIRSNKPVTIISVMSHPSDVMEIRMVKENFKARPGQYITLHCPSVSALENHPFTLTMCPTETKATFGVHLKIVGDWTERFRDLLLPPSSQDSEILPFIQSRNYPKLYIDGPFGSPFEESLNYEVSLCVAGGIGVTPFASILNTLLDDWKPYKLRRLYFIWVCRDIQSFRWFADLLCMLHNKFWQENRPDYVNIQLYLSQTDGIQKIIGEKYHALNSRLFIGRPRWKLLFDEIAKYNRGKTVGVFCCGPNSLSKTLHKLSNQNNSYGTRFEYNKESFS
NADPH oxidase 2 (Homo sapiens), sequence (P04839 whole entry, looked up): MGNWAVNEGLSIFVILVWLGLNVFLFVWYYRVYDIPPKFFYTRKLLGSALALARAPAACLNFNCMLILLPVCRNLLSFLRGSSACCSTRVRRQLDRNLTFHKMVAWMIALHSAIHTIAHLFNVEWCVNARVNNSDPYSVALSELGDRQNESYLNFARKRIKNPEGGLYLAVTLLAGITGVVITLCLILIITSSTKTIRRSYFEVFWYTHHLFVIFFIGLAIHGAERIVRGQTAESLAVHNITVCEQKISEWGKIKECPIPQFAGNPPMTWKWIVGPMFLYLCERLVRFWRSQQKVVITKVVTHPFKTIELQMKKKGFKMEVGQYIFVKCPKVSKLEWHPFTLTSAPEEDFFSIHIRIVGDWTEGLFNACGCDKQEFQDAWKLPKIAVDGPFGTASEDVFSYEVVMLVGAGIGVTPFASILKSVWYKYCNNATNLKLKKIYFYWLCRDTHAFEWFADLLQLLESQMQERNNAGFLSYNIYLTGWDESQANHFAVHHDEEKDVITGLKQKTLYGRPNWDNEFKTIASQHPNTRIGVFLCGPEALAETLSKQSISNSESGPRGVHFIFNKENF

Consider `C=CCC(OC(C)=O)[C@@H]1[C@@H](N(Cc2ccc(-c3cccc(C(F)(F)F)c3)o2)C(=O)Cc2ccc(F)cc2)c2cc(OCCCO)ccc2N1C(=O)Cc1ccc2ccccc2c1` (stereo not given in full), for which the z-score is -0.985 (inactive) in test [1]; 1.1 (inactive) in test [3]; 0.135 (inactive) in test [4]; -0.554 (inactive) in test [5]; -0.135 (inactive) in test [6]; -0.37 in test [7]. For the same compound, the z-score in test [8] was -1.03 (inactive); in test [9], 0.896 (inactive); in [10], 0.736; in test [11], -0.92; in [12], 1.1; in test [13] it was -0.0416. In addition, the z-score in test [14] was -1.7; in test [15] it was -0.261; in test [16] it was 1.8; in test [17], 0.978 (inactive); in [18], -0.0117; in test [19], 0.0602. The z-score in [20] was 0.623 (inactive). In addition, in test [2], the composite z-score came to 0.0919.
As to `C=CCOC(=O)[C@@H]1[C@H]2C(=O)O[C@H](c3ccccc3)[C@H](c3ccccc3)N2[C@H](c2ccc(OCCOC(=O)[C@H]3C[C@H]4C(=O)N[C@@H](CCCCN(C)C)C(=O)N4[C@H]3c3ccc(O)cc3)cc2)[C@@]12C(=O)Nc1ccc(I)cc12`, the z-score is -1.09 (inactive) in test [1]; -0.202 (inactive) in [3]; 0.422 (inactive) in [4]; 3.69 (inactive) in test [5]; -0.116 (inactive) in test [6]; -1.34 in test [7]. Further, the z-score in [8] was 1.6 (inactive); in [9], 0.182 (inactive); in test [10], 0.946; in [11] it was -0.191; in test [12], -0.357; in test [13], 0.278. Besides, the z-score in test [14] is -0.644; in test [15], -1.11; in test [16] it was 0.309; in test [17], 1.33 (inactive); in [18], -0.35; in test [19], -0.933. The z-score in test [20] is 0.923 (inactive). Besides, in test [2], the composite z-score was 0.0313.
With `C=CCC(OC(C)=O)[C@@H]1[C@@H](N(Cc2ccc(-c3ccccc3)cc2)C(=O)c2cccc3ccccc23)c2cc(OCCCO)ccc2N1C(=O)Cc1ccc(OC)cc1` (stereo not given in full), the z-score was -1.17 (inactive) in test [1]; 0.53 (inactive) in test [3]; 0.525 (inactive) in [4]; 0.375 (inactive) in test [5]; 0.211 (inactive) in test [6]; -0.0451 in test [7]. Also, the z-score in [8] was -0.248 (inactive); in test [9], -0.0822 (inactive); in test [10], -2.28; in test [11], -0.0276; in test [12], 0.725; in test [13] it was -0.518. Moreover, the z-score in test [14] is -0.536; in test [15] it was -0.682; in test [16] it was 1.57; in [17], -1.63 (inactive); in [18], 0.78; in [19], 0.401. The z-score in [20] was -0.399 (inactive). In [2], the composite z-score was found to be 0.568.
Take `COc1ccc(C(=O)Nc2ccc3c(c2)[C@@]2(O[C@H](CCO)[C@@H]([Si](C)(C)c4ccc(OC)cc4)[C@@H]2C)C(=O)N3Cc2ccccc2)cc1`: the z-score in test [1] is -0.134 (inactive); in test [3], 3.2 (inactive); in test [4], 0.98 (inactive); in test [5], 0.768 (inactive); in test [6], -0.188 (inactive); in [7] it was 0.721. Moreover, the z-score in test [8] is -4.96 (inactive); in test [9], -1.62 (inactive); in test [10], 0.371; in test [11] it was -1.68; in [12], 1.38; in [13], -3.6. For the same compound, the z-score is -2.72 in [14]; -4.3 in test [15]; -1.9 in test [16]; 1.59 (inactive) in [17]; -1.04 in [18]; -2.2 in test [19]. Also, in test [20], the z-score was -2.72 (inactive). In test [2], this compound registered a composite z-score of 0.778.
Consider `COc1ccc([Si](C)(C)[C@H]2[C@H](CC(=O)N3Cc4ccccc4C[C@H]3CO)O[C@@]3(C(=O)N(C)c4c(Br)cc(C)cc43)[C@@H]2C)cc1`, for which the z-score in test [1] is -1.05 (inactive); in [3], 9.31 (active); in test [4], 2.16 (inactive); in test [5], 1.31 (inactive); in [6], 1.68 (inactive); in test [7], 0.0914. In addition, the z-score in test [8] was 0.0544 (inactive); in test [9], 0.794 (inactive); in test [10], 0.136; in test [11] it was -2.66; in [12], 0.231; in test [13] it was -4.66. For the same compound, the z-score was -2.71 in test [14]; -4.36 in test [15]; -2.2 in test [16]; 0.0243 (inactive) in [17]; -1.12 in test [18]; -2.31 in test [19]. In [20], the z-score is -2.92 (inactive). This compound also displayed a composite z-score in [2] of 0.297.

The values above are taken from PubChem BioAssay.
